For nine compounds, z-score and composite z-score results are on record in PubChem BioAssay.

Active and inactive are the calls of the source. Unless noted, the rule behind the calls is not given here.

A short description of assay [1]: compound effects on lung adenocarcinoma cell viability – A549, calcein-AM fluorescence, 48 h, basal, profiling panel (AID 1162). Note: test concentration not given here. Particulars: higher = more signal.
Assay [2] in a line: compound effects on differentiated 3T3-L1 adipocyte viability – cell-based, 3T3-L1 adipocytes, calcein-AM fluorescence, 48 h, basal, profiling panel (AID 1163). Note: test concentration not given here. Particulars: 3T3-L1 adipocytes viability, higher = more signal.
The nature of assay [3]: compound effects on hepatocellular carcinoma cell viability – HepG2, calcein-AM fluorescence, 48 h, basal, profiling panel (AID 1164). Note: test concentration not given here. The note with it: higher = more signal.
Assay [4] is described as follows: compound effects on multiple myeloma cell viability – MM1S, calcein-AM fluorescence, 48 h, basal, profiling panel (AID 1165).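 Note: viability of MM1S multiple myeloma cells under basal unstimulated conditions; test concentration not given here.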 Particulars: higher = more signal.
The nature of assay [5]: calcein-AM signal in unstimulated myeloma cells – cell-based, calcein-AM fluorescence, 48 h, PK04 Diversity Set, profiling panel (AID 1166).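 Note: cells grown under basal conditions without added stimulus; test concentration not given here.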 The note with it: RPMI8226 myeloma viability, higher = more signal.
Assay [6] in a line: JC-1 mitochondrial signal, unstimulated HepG2 cells – cell-based, JC-1 fluorescence, 24 h, 100 nL compound, profiling panel (AID 1167). Note: test concentration not given here. Particulars: HepG2 mitochondrial potential, higher = more signal.
Assay [7] in a line: JC-1 mitochondrial signal, unstimulated adipocytes – cell-based, JC-1 fluorescence, 3T3-L1 adipocytes, 24 h, 100 nL compound, profiling panel (AID 1168). Note: test concentration not given here. The note with it: JC-1 mitochondrial fluorescence, higher = more signal, called active from +8 up or from −8 down.
A short description of assay [8]: JC-1 mitochondrial signal, unstimulated myeloma cells – cell-based, JC-1 fluorescence, RPMI8226, 24 h, 100 nL compound, profiling panel (AID 1169). Note: test concentration not given here. Particulars: JC-1 mitochondrial potential fluorescence, higher = more signal.
Assay [9] is described as follows: JC-1 mitochondrial signal, unstimulated MM1S myeloma – cell-based, JC-1 fluorescence, 24 h, 100 nL compound, profiling panel (AID 1170). Note: test concentration not given here. Particulars: MM1S mitochondrial potential, higher = more signal.
A short description of assay [10]: resazurin metabolic signal in A549 cells – cell-based, resazurin fluorescence, 24 h, PK04 Diversity Set, profiling panel (AID 1171). Note: test concentration not given here. The note with it: A549 viability, higher = more signal, called active from +8 up or from −8 down.
Assay [11] is described as follows: resazurin metabolic signal in HepG2 cells – cell-based, resazurin fluorescence, 24 h, PK04 Diversity Set, profiling panel (AID 1172). Note: test concentration not given here. Particulars: HepG2 viability, higher = more signal.
Assay [12] can be described thus: budding yeast growth changes without added modifier – OD600, strain BY4716, 24 h, basal condition, primary screen (AID 1173). Particulars: S. cerevisiae BY4716 growth, OD600, 24 h; higher = more signal, called active from +8 up or from −8 down.
A short description of assay [13]: viability profiling in MM1S myeloma cells – cell-based, resazurin fluorescence, basal, 24 h, PK04 Diversity Set, profiling panel (AID 1174). Note: test concentration not given here. Particulars: higher = more signal, called active from +8 up or from −8 down.
The target in assay [14] is Dihydroorotate dehydrogenase (quinone), mitochondrial (Plasmodium falciparum (isolate 3D7)) (UniProt Q08210). Kind of assay: inhibition of P. falciparum DHODH – biochemical, C-terminal His tag, absorbance 600 nm, primary screen (AID 1175).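 Note: recombinant parasite enzyme with a five histidine tag at its C terminus; test concentration not given here.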 Particulars: PfDHODH enzyme, DCIP absorbance 600 nm; higher = more signal, called active from +8 up or from −8 down.
Chain of Dihydroorotate dehydrogenase (quinone), mitochondrial (Plasmodium falciparum (isolate 3D7)) (Q08210 whole entry, looked up): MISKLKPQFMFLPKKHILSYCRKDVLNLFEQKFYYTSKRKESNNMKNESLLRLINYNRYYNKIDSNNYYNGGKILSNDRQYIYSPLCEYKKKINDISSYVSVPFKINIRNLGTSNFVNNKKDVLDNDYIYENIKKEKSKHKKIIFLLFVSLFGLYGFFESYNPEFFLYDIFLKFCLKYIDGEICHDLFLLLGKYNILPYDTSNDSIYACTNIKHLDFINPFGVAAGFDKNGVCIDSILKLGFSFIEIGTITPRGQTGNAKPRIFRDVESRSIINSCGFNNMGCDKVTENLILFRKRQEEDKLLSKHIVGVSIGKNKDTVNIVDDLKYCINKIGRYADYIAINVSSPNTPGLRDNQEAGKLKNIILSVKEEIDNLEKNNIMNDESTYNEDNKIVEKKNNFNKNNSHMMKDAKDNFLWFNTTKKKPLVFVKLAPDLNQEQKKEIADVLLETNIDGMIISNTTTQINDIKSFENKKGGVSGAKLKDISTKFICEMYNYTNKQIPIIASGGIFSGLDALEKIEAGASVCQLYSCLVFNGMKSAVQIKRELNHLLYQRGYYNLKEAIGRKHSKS
A short description of assay [15]: inhibition of PAO1 biofilm formation – strain PAO1, LB-PBS medium, absorbance 600 nm, primary screen (AID 1176). Note: test concentration not given here. The note with it: P. aeruginosa PAO1 growth/biofilm, A600, 12 h; higher = more signal.
A short description of assay [16]: growth modulation of vineyard yeast isolate – strain RM11-1a, OD600, basal, 24 h, primary screen (AID 1177).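 Note: cultures grown under basal conditions with no added stressor; test concentration not given here.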 The note with it: S. cerevisiae RM11-1a growth, OD600, 24 h; higher = more signal, called active from +8 up or from −8 down.
The nature of assay [17]: growth of efflux-deficient E. coli DRC39 – strain DRC39, OD650, 24 h, E. coli filamentation inducers, primary screen (AID 1178).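 Note: growth measured as culture turbidity by optical density at 650 nm; test concentration not given here.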 Particulars: E. coli DRC39 acrAB, higher = more signal, called active from +8 up or from −8 down.
Assay [18] is described as follows: growth of efflux-deficient E. coli DRC39 – strain DRC39, OD650, 48 h, E. coli filamentation inducers, primary screen (AID 1179).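 Note: screen aims at cell division blockers that make cells filament.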 The note with it: E. coli DRC39 delta-acrAB growth, higher = more signal, called active from +8 up or from −8 down.
Assay [19] in a line: viability profiling in RPMI8226 myeloma cells – cell-based, resazurin fluorescence, basal, 24 h, PK04 Diversity Set, profiling panel (AID 1180).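 Note: RPMI8826 multiple myeloma cell line at 5000 cells per well; test concentration not given here.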 The note with it: higher = more signal.
The target in assay [20] is E3 ubiquitin-protein ligase XIAP (Homo sapiens) (UniProt P98170). Kind of assay: small molecules binding XIAP protein – biophysical, small-molecule microarray, fluorescence 635 nm, primary screen (AID 1181).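 Note: score merges 667 nm emission and signal to noise over triplicate slides.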 The note with it: higher = more signal.
Chain of E3 ubiquitin-protein ligase XIAP (Homo sapiens) (P98170 whole entry, looked up): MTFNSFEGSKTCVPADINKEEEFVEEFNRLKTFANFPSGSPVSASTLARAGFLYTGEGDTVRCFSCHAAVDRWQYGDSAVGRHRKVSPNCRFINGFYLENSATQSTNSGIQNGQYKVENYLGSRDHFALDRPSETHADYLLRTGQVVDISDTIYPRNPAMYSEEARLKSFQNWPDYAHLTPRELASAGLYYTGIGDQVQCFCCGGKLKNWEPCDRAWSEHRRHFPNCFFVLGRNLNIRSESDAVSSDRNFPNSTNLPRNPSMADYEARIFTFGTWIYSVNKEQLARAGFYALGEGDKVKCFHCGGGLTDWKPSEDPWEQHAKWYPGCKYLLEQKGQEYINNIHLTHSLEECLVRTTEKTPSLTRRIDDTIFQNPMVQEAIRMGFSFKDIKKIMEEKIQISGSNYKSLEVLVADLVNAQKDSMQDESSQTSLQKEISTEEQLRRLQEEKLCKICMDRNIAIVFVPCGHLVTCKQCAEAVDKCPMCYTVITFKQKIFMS

As for `COCCOC(=O)N1C(=O)[C@@]2(c3cc(C#CCNC(N)=O)ccc31)[C@H](C(=O)N1CCc3cc(OC)c(OC)cc3C1)[C@H]1C(=O)O[C@H](c3ccccc3)[C@H](c3ccccc3)N1[C@@H]2c1ccc(OCCO)cc1`, the z-score in assay [1] is -0.21; in [2] it was 0.743; in assay [3] it was -0.0192; in assay [4], 0.128; in assay [5], 0.115; in [6], -0.691. Further, the z-score was 1.66 (inactive) in assay [7]; -0.468 in assay [8]; -0.864 in assay [9]; 0.0245 (inactive) in [10]; 0.631 in assay [11]; 2.28 (inactive) in assay [12]. The z-score in assay [13] is 0.761 (inactive); in assay [15] it was 1.92 (inactive); in assay [16], 2.97 (inactive); in [17] it was 0.987 (inactive); in [18], 0.781 (inactive); in assay [19], 0.856. For the same compound, the composite z-score was -0.232 (inactive) in [14] and 0.122 in [20].
Take `O=C1C2C=CC(C(O)c3ccc(B(O)O)cc3)N(Nc3ccccc3)C2C(=O)N1c1ccccc1` (stereo not given): the z-score in assay [1] was -1.52; in assay [2], -0.305; in [3], -1.38; in assay [4], -1.74; in assay [5], -2.12; in assay [6], -2.75. The z-score in [7] was -0.654 (inactive); in [8], -0.162; in assay [9], -0.613; in assay [10], -0.742 (inactive); in assay [11] it was -1.28; in assay [12], -0.841 (inactive). The z-score in assay [13] is -1.35 (inactive); in [15], 0.546 (inactive); in assay [16], 0.0003 (inactive); in assay [17] it was 0.17 (inactive); in [18] it was -0.346 (inactive); in assay [19] it was -1.59. The composite z-score in assay [14] was -0.395 (inactive); in [20] it was 0.0623.
Regarding `COc1ccc(C(O)C2C=CC3C(=O)NC(=O)C3N2Nc2ccccn2)cc1OCc1ccccc1` (stereo not given), the z-score in assay [1] is -1.11; in [2], 0.119; in [3], 0.222; in [4], -0.042; in assay [5] it was -1.22; in assay [6], -1. Moreover, the z-score in [7] is -0.479 (inactive); in assay [8], -0.879; in assay [9], 0.607; in assay [10] it was -0.404 (inactive); in [11], -0.8; in [12], 0.481 (inactive). For the same compound, the z-score in assay [13] was -0.581 (inactive); in [15], 1.48 (inactive); in assay [16] it was 0.18 (inactive); in assay [17], -0.855 (inactive); in assay [18], 0.145 (inactive); in [19] it was -1.87. The composite z-score in assay [14] was 1.58 (inactive); in assay [20], 0.578.
As to `C=C[C@@H](COC(C)=O)N(Cc1ccc([N+](=O)[O-])cc1)S(=O)(=O)c1ccc(Br)cc1`, the z-score in assay [1] is 1.97; in assay [2], -0.306; in assay [3] it was 0.452; in [4], 1.3; in [5] it was 0.647; in [6] it was 0.64. Also, the z-score is 0.0569 (inactive) in [7]; 0.667 in assay [8]; 0.198 in assay [9]; 2.05 (inactive) in [10]; 0.835 in [11]; -0.367 (inactive) in assay [12]. In addition, the z-score in [13] was 0.417 (inactive); in [15], -0.801 (inactive); in [16], 1.19 (inactive); in [17] it was 1.01 (inactive); in assay [18] it was 0.469 (inactive); in assay [19] it was 1.49. Besides, the values for the composite z-score in assay [14] and in [20] were -1.01 (inactive) and 0.0345, respectively.
Regarding `O=C1O[C@H](c2ccccc2)[C@H](c2ccccc2)N2[C@H]1[C@@H](C(=O)Nc1nc3ccccc3s1)[C@]1(C(=O)Nc3ccccc31)[C@H]2c1ccc(O)cc1`, the z-score was -0.167 in [1]; 0.657 in assay [2]; -1.99 in [3]; -3.38 in [4]; -4.51 in assay [5]; -3.78 in assay [6]. Besides, the z-score in assay [7] is 0.032 (inactive); in [8] it was -1.12; in [9], -0.564; in [10], -0.358 (inactive); in assay [11], -0.166; in assay [12], -0.373 (inactive). In addition, the z-score is -2.72 (inactive) in assay [13]; 1.18 (inactive) in assay [15]; -0.393 (inactive) in assay [16]; -0.797 (inactive) in assay [17]; -1.24 (inactive) in assay [18]; -2.81 in [19]. The results for the composite z-score in [14] and in [20] were 0.192 (inactive) and -0.127, respectively.
In the case of `COc1ccc(C(O)C2C=CC3C(=O)N(c4ccccc4)C(=O)C3N2Nc2ccc([N+](=O)[O-])cc2)cc1OCc1ccccc1` (stereo not given), the z-score in [1] is -0.805; in assay [2] it was -0.64; in [3], -1.09; in assay [4], 0.324; in assay [5] it was -0.378; in [6], -0.608. The z-score in assay [7] is -1.46 (inactive); in [8], -0.215; in assay [9] it was -0.693; in [10], 0.317 (inactive); in assay [11] it was -0.46; in assay [12] it was 0.948 (inactive). Moreover, the z-score in assay [13] was -0.644 (inactive); in [15], 2.14 (inactive); in assay [16], -0.384 (inactive); in [17], -0.908 (inactive); in assay [18], -0.337 (inactive); in assay [19], -0.839. Further, the composite z-score in [14] is 0.323 (inactive); in assay [20] it was -0.0655.
For `COCCOC(=O)N1C(=O)[C@@]2(c3cc(C#CCC(C(=O)OC)C(=O)OC)ccc31)[C@H](c1ccccc1OCCO)N1[C@H](c3ccccc3)[C@H](c3ccccc3)OC(=O)[C@H]1[C@@H]2C(N)=O`, the z-score was 0.597 in assay [1]; 0.0915 in [2]; -1.58 in assay [3]; -3.4 in [4]; -4.17 in assay [5]; -0.603 in [6]. The z-score is 1.69 (inactive) in assay [7]; -0.986 in [8]; -1.84 in assay [9]; -0.212 (inactive) in assay [10]; -0.592 in [11]; 0.9 (inactive) in assay [12]. In addition, the z-score in assay [13] is -9.3 (active); in assay [15], 0.774 (inactive); in assay [16], 1.97 (inactive); in assay [17], 0.116 (inactive); in assay [18] it was 0.857 (inactive); in assay [19] it was -7.24. In addition, the composite z-score was 0.47 (inactive) in assay [14] and -0.0874 in assay [20].
For `COc1ccc(CCN2C(=O)[C@@]3(Cc4ccccc42)c2ccccc2C(=O)N(Cc2ccccc2Cl)[C@H]3c2ccc(CO)cc2)cc1`, the z-score in assay [1] was 0.517; in assay [2], -0.0827; in [3], 0.589; in [4], 0.23; in [5], -0.441; in assay [6] it was 0.308. Moreover, the z-score in assay [7] was -0.106 (inactive); in [8], -0.316; in [9], 0.256; in assay [10] it was -0.343 (inactive); in [11] it was -0.349; in [12], -0.542 (inactive). The z-score in assay [13] was 0.249 (inactive); in assay [15] it was 1.57 (inactive); in assay [16], 0.215 (inactive); in assay [17], 0.157 (inactive); in assay [18], 0.353 (inactive); in [19] it was 0.314. The figures for the composite z-score in assay [14] and in [20] were -6.31 (inactive) and -0.142, respectively.
Consider `CCOC(=O)C1=CCC(c2ccc([N+](=O)[O-])cc2)N(S(=O)(=O)c2ccc(C)cc2)C1` (stereo not given), for which the z-score is -0.561 in assay [1]; -1.29 in assay [2]; 0.0862 in assay [3]; -0.0901 in assay [4]; -1.17 in assay [5]; 2.63 in assay [6]. For the same compound, the z-score in [7] was -0.769 (inactive); in assay [8] it was 0.877; in assay [9], -2.12; in assay [10], 0.395 (inactive); in assay [11], 0.291; in [12] it was 2.15 (inactive). The z-score in assay [13] is -1.1 (inactive); in assay [15] it was -0.116 (inactive); in [16], 2.42 (inactive); in [17], -0.627 (inactive); in [18], -0.418 (inactive); in assay [19], -1.5. The composite z-score in assay [14] was 0.774 (inactive); in assay [20], -0.0513.
